Inconclusive results are not listed. The source made the active and inactive calls. Calls follow the shape of the dose curve; as a rule, active = well fitted curve in the direction sought with a large enough effect in the repeat runs; inconclusive = weak or mixed curves; inactive = no such curve, though single readings can be large; an effect the other way counts as inactive or inconclusive.
Legend:
[1] = A CellTox Green Cytotoxicity Assay to monitor cytotoxicity in HEK293 cells - 40 hour (AID 1224871); also: nearly all actives have a fitted effect of over 45% in size
Summary of the method: (§1)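 HEK293 cells premixed with CellTox Green dye were seeded at 600 cells/well and left 5 h at 37 C/5% CO2 before pin transfer of 23 nL compound in DMSO. Fluorescence from dye bound to dead-cell DNA was read during 40 h treatment.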

[2] = qHTS RealTime-Glo MT Cell Viability Assay in HEK293 cells - 16 hour (AID 1224872); also: top concentration of the series differs between compounds; nearly all actives have a fitted effect of over 50% in size
Summary of the method: (§2)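 HEK293 cells seeded with NanoLuc/prosubstrate reagent, rested 5 h at 37 C, then dosed and kept at 37 C up to 40 h. Nonlytic real-time luminescence from viable cells read at 0, 8, 16, 24, 32 and 40 h.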

[3] = qHTS RealTime-Glo MT Cell Viability Assay in HEK293 cells - 40 hour (AID 1224874); conditions: RealTime-Glo luminescence; max response: stronger effect = lower value; also: nearly all actives have a fitted effect of over 50% in size
Summary of the method: (§3)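 HEK293 cells mixed with RealTime-Glo reagents (NanoLuc plus cell-permeant prosubstrate) at 600 cells/well, preincubated 5 h at 37 C/5% CO2, then given 23 nL compound in DMSO. Nonlytic luminescence from viable cells was read at 0, 8, 16, 24, 32 and 40 h.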

[4] = A CellTox Green Cytotoxicity Assay to monitor cytotoxicity in HEK293 cells - 24 hour (AID 1224875); also: series mostly up to about 77 µM; nearly all actives have a fitted effect of over 45% in size
Summary of the method: as §1

[5] = A CellTox Green Cytotoxicity Assay to monitor cytotoxicity in HepG2 cells - 16 hour (AID 1224876); also: nearly all actives have a fitted effect of over 45% in size
Summary of the method: (§4)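 HepG2 cells were seeded together with the CellTox Green dye at 600 cells/well, left 5 h at 37 C/5% CO2, then given compounds in DMSO. Fluorescence from dye bound to dead-cell DNA was read repeatedly over 40 h of treatment at 37 C.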

[6] = qHTS RealTime-Glo MT Cell Viability Assay in HepG2 cells - 32 hour (AID 1224877); also: nearly all actives have a fitted effect of over 55% in size
Summary of the method: (§5)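 HepG2 cells (600/well) were dispensed with RealTime-Glo reagents, incubated 5 h at 37 °C, then treated with compounds in DMSO for up to 40 h. Nonlytic NanoLuc luminescence reflecting viable cells was read at each stated time point.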

[7] = qHTS RealTime-Glo MT Cell Viability Assay in HEK293 cells - 0 hour (AID 1224880); also: top concentration of the series differs between compounds; nearly all actives have a fitted effect of over 45% in size
Summary of the method: as §3

[8] = A CellTox Green Cytotoxicity Assay to monitor cytotoxicity in HEK293 cells - 32 hour (AID 1224881); also: nearly all actives have a fitted effect of over 40% in size
Summary of the method: as §1

[9] = A CellTox Green Cytotoxicity Assay to monitor cytotoxicity in HepG2 cells - 0 hour (AID 1224882); also: nearly all actives have a fitted effect of over 35% in size; also: potency is read from the fitted curve at half-maximal effect
Summary of the method: as §4

[10] = A CellTox Green Cytotoxicity Assay to monitor cytotoxicity in HEK293 cells - 8 hour (AID 1224884); also: nearly all actives have a fitted effect of over 35% in size
Summary of the method: as §1

[11] = qHTS RealTime-Glo MT Cell Viability Assay in HepG2 cells - 16 hour (AID 1224885); also: nearly all actives have a fitted effect of over 50% in size
Summary of the method: as §5

[12] = qHTS RealTime-Glo MT Cell Viability Assay in HEK293 cells - 24 hour (AID 1224886); also: top concentration of the series differs between compounds; nearly all actives have a fitted effect of over 50% in size
Summary of the method: as §2

[13] = A CellTox Green Cytotoxicity Assay to monitor cytotoxicity in HEK293 cells - 16 hour (AID 1224888); also: nearly all actives have a fitted effect of over 35% in size
Summary of the method: as §1

[14] = qHTS RealTime-Glo MT Cell Viability Assay in HepG2 cells - 0 hour (AID 1224889); also: nearly all actives have a fitted effect of over 50% in size
Summary of the method: as §5

[15] = A CellTox Green Cytotoxicity Assay to monitor cytotoxicity in HepG2 cells - 8 hour (AID 1224890); also: nearly all actives have a fitted effect of over 45% in size
Summary of the method: as §4

[16] = qHTS RealTime-Glo MT Cell Viability Assay in HepG2 cells - 8 hour (AID 1224873); also: nearly all actives have a fitted effect of over 55% in size
Summary of the method: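 HepG2 cells (600/well) mixed with RealTime-Glo MT reagent, settled 5 h at 37 C/5% CO2 before compound addition. Nonlytic NanoLuc luminescence from viable-cell prosubstrate reduction read repeatedly during 40 h treatment at 37 C.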

[17] = A CellTox Green Cytotoxicity Assay to monitor cytotoxicity in HepG2 cells - 24 hour (AID 1224878); also: nearly all actives have a fitted effect of over 45% in size
Summary of the method: as §4

[18] = A CellTox Green Cytotoxicity Assay to monitor cytotoxicity in HepG2 cells - 40 hour (AID 1224879); also: nearly all actives have a fitted effect of over 40% in size
Summary of the method: as §4

[19] = A CellTox Green Cytotoxicity Assay to monitor cytotoxicity in HepG2 cells - 32 hour (AID 1224883); also: nearly all actives have a fitted effect of over 50% in size
Summary of the method: as §4

[20] = qHTS RealTime-Glo MT Cell Viability Assay in HEK293 cells - 8 hour (AID 1224887)
Summary of the method: as §3
% is scaled to controls: 0 for no effect and ±100 for the full control effect.

CC/C=C\CCCCO
inactive: Potency [1] | Potency [2] | max response [3] 1.83% | Potency [4] | Potency [5] | Potency [6] | outcome [7] | Potency [8] | Potency [9] | Potency [10] | outcome [11] | Potency [12] | Potency [13] | Potency [14] | Potency [15]

NC(=O)c1ncn([C@@H]2O[C@H](CO)[C@@H](O)[C@H]2O)c1N
inactive: Potency [1] | outcome [16] | max response [3] -6.56% | Potency [4] | Potency [5] | Potency [6] | Potency [17] | Potency [18] | outcome [7] | Potency [8] | Potency [19] | Potency [10] | outcome [11] | Potency [12] | Potency [20] | Potency [14]
active: Potency [9] 10.7 µM

Cc1cc(C)cc(OCC2CNC(=O)O2)c1 (stereo not drawn)
inactive: Potency [1] | outcome [16] | max response [3] 2.49% | Potency [4] | Potency [5] | Potency [6] | Potency [17] | Potency [18] | outcome [7] | Potency [8] | Potency [9] | Potency [19] | Potency [10] | outcome [11] | Potency [12] | Potency [20] | Potency [13] | Potency [14] | Potency [15]

OC/C=C/c1ccccc1
inactive: Potency [1] | outcome [16] | max response [3] 21.7% | Potency [4] | Potency [5] | Potency [6] | Potency [17] | Potency [18] | outcome [7] | Potency [8] | Potency [9] | Potency [19] | Potency [10] | outcome [11] | Potency [12] | Potency [20] | Potency [13] | Potency [14]

CO
inactive: Potency [1] | outcome [16] | max response [3] 3.26% | Potency [4] | Potency [5] | Potency [6] | Potency [17] | Potency [18] | outcome [7] | Potency [8] | Potency [9] | Potency [19] | Potency [10] | outcome [11] | Potency [20] | Potency [13] | Potency [14]

Cc1ccccc1C(=O)O
inactive: Potency [1] | Potency [2] | max response [3] -0.805% | Potency [4] | Potency [5] | Potency [6] | outcome [7] | Potency [8] | Potency [9] | Potency [10] | outcome [11] | Potency [12] | Potency [20] | Potency [13] | Potency [14] | Potency [15]

COC(=O)[C@H]1[C@H]2C[C@@H]3c4[nH]c5cc(OC)ccc5c4CCN3C[C@H]2C[C@@H](OC(=O)COc2ccc(OC)cc2)[C@@H]1OC
inactive: Potency [1] | Potency [2] | max response [3] 6.2% | Potency [4] | Potency [5] | Potency [17] | Potency [18] | outcome [7] | Potency [8] | Potency [9] | Potency [19] | outcome [11] | Potency [12] | Potency [20] | Potency [13] | Potency [14] | Potency [15]

CN1[C@@H]2CC[C@H]1CC(NC(=O)n1c(=O)[nH]c3ccccc31)C2 (stereo partly drawn)
inactive: Potency [1] | outcome [16] | max response [3] -2.86% | Potency [4] | Potency [5] | Potency [6] | Potency [17] | Potency [18] | outcome [7] | Potency [8] | Potency [9] | Potency [19] | Potency [10] | outcome [11] | Potency [12] | Potency [14] | Potency [15]

Oc1ccc2c(c1)OC[C@@H](N1CCC(O)(c3ccc(F)cc3)CC1)[C@H]2O
inactive: Potency [1] | Potency [2] | max response [3] -13.9% | Potency [4] | Potency [5] | Potency [6] | Potency [17] | Potency [18] | outcome [7] | Potency [8] | Potency [9] | outcome [11] | Potency [20] | Potency [13] | Potency [14] | Potency [15]

Nc1nc(F)nc2c1ncn2[C@@H]1O[C@H](CO)[C@@H](O)[C@@H]1O
inactive: Potency [1] | Potency [2] | max response [3] -1.6% | Potency [4] | Potency [5] | Potency [6] | Potency [18] | outcome [7] | Potency [8] | Potency [9] | Potency [19] | Potency [10] | outcome [11] | Potency [12] | Potency [20] | Potency [14] | Potency [15]

CCC(=O)/C=C/c1ccc(OC)cc1
inactive: Potency [1] | outcome [16] | max response [3] -0.0895% | Potency [4] | Potency [5] | Potency [6] | Potency [17] | Potency [18] | outcome [7] | Potency [8] | Potency [9] | Potency [19] | Potency [10] | outcome [11] | Potency [12] | Potency [20] | Potency [13] | Potency [14] | Potency [15]

C=CCOc1nc(OCC=C)nc(OCC=C)n1
inactive: Potency [1] | outcome [16] | max response [3] 11.1% | Potency [4] | Potency [5] | Potency [6] | Potency [17] | Potency [18] | outcome [7] | Potency [8] | Potency [9] | Potency [19] | Potency [10] | outcome [11] | Potency [12] | Potency [20] | Potency [13] | Potency [14] | Potency [15]

FC(F)(F)C(F)(F)C(F)(F)C(F)(F)C(F)(F)C(F)(F)C(F)(F)C(F)(F)C(F)(F)C(F)(F)F
inactive: cytotoxicity increase [1] -18% [at 6.97 µM] | viability change, negative = cytotoxic [16] 3.63% [at 6.97 µM] | max response [3] -1.44% | activity change [4] -7.77% [at 6.97 µM, stronger effect = higher value] | cytotoxicity increase [5] 1.39% [at 6.97 µM] | activity change, negative = cytotoxic [6] -2.37% [at 6.97 µM] | cytotoxicity [17] 4.69% [at 6.97 µM] | cytotoxicity increase [18] 1.66% [at 6.97 µM] | activity change, negative = cytotoxicity [7] -21.9% [at 6.97 µM] | cytotoxicity increase [8] -14.9% [at 6.97 µM] | cytotoxicity [9] 4.39% [at 6.97 µM] | cytotoxicity increase [19] 1.61% [at 6.97 µM] | cytotoxicity increase [10] 4.13% [at 6.97 µM] | activity change, negative = cytotoxic [11] 3.86% [at 6.97 µM] | activity change, negative = cytotoxicity [12] -12.9% [at 6.97 µM] | activity change, negative = cytotoxicity [20] -20.1% [at 6.97 µM] | activity change [13] -9% [at 6.97 µM, stronger effect = higher value] | activity change, negative = cytotoxicity [14] 12.4% [at 6.97 µM] | cytotoxicity increase [15] -4.05% [at 6.97 µM]

NC1CCN(c2cccc(Cl)n2)CC1
inactive: Potency [1] | Potency [2] | max response [3] -1.03% | Potency [4] | Potency [5] | Potency [6] | Potency [18] | outcome [7] | Potency [8] | Potency [9] | Potency [10] | outcome [11] | Potency [12] | Potency [20] | Potency [13] | Potency [14] | Potency [15]

From PubChem BioAssay (Tox21)
